Screening data as filed in PubChem BioAssay.
Anthrax LF inh2 = inhibitors of Bacillus anthracis lethal factor protease | actives 0.12% (n = 360,000) | multiplex microsphere protease cleavage assay, LF | inhibition, % at 10 µM; further: plate controls were buffer without enzyme for full effect and enzyme alone for no effect
Target sequence (P15917 whole entry, looked up): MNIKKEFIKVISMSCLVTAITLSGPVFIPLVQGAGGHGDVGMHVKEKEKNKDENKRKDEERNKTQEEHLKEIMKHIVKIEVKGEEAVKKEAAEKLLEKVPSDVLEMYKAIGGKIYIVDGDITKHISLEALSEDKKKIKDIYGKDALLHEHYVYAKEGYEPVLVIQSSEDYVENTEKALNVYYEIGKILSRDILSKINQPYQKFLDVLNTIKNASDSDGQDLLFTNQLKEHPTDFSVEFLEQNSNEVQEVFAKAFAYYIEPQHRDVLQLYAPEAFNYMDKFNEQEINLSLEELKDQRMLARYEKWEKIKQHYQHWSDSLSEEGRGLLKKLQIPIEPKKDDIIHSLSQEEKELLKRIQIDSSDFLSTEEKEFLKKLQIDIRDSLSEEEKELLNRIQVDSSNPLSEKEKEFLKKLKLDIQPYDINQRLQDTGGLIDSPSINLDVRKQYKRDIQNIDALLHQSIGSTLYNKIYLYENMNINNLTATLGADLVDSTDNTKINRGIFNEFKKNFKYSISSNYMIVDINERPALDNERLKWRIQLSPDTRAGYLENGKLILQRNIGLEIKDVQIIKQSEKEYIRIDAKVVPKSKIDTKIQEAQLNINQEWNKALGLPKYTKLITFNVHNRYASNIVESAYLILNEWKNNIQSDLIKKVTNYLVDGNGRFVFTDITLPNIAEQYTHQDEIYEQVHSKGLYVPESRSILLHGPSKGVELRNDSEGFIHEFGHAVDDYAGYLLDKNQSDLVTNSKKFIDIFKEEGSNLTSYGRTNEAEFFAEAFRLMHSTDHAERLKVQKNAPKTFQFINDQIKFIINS
BJeLR lethal = kills HRASV12-expressing BJeLR cells; BJeLR (HRASV12) viability, CellTiter-Glo ATP luminescence, 48 h; inhibition, % (no concentration beside the values); actives 0.17% (n = 300,000); AID 1554; in the data active means inhibition above about 50%; inconclusive means no clear call, values can overlap the other calls
BoNT-F LC inh = blocks Botulinum neurotoxin F light chain protease. Multiplex microsphere protease cleavage assay, flow cytometry. inhibition, % at 10 µM. actives 0.22% (n = 360,000); in the data active means inhibition above about 35%, passing the limit was not always enough; inconclusive means no clear call, values can overlap the other calls; further: plate controls were buffer without enzyme for full effect and enzyme alone for no effect
Bead autofluor = compound fluorescence in toxin protease inhibitor counterscreen; actives 3.1% (n = 360,000); compound autofluorescence counterscreen, microsphere flow cytometry; active compounds read high; fluorescence intensity (concentration not given with the values); in the data active means fluorescence intensity above about 16000; inconclusive means no clear call, values can overlap the other calls
3CLpro inhibitor = SARS-CoV 3CLpro protease inhibition; recombinant SARS-CoV 3CLpro, quenched FRET peptide cleavage; inhibition, % at 6 µM; P0C6X7; actives 0.14% (n = 290,000); in the data active means inhibition above about 12%
BoNT A protease = BoNT A light chain protease inhibition. multiplex microsphere protease substrate cleavage, flow cytometry. inhibition, % at 10 µM. actives 0.17% (n = 360,000); further: plate controls were buffer without enzyme for full effect and enzyme alone for no effect
An asterisk follows results filed as active; ? = inconclusive; nt = not tested or not shown. Sampled rows, rich in hits. Any-hit rate of the full collection: about 3.6%. Unless noted, no stated cut-off is given here; in the data, active means inhibition above about 30%; inconclusive means no clear call, values can overlap the other calls; inactive means below that.

SMILES	Anthrax LF inh2	BJeLR lethal	BoNT-F LC inh	Bead autofluor	3CLpro inhibitor	BoNT A protease
CCN(C[C@H]1N[C@@](Cc2ccccc2)(C(=O)OC)[C@H]2C(=O)N(Cc3ccccc3)C(=O)[C@@H]12)C(=O)C1CCCCC1	2	nt	-1	2959	nt	0
Cc1ccc2nc(SCc3ccc([N+](=O)[O-])cc3)nc(C)c2c1	0	0	0	23313*	1	?
CCOc1cc(/C=C(\C#N)C(=O)Nc2ccc(S(N)(=O)=O)cc2)ccc1OCCN1CCOCC1	-3	-4	8	5844	2	2
COc1ccc(NC(=O)C2CCN(c3cc(-c4ccccc4)nc4ncnn34)CC2)cc1OC	1	nt	-1	20978*	-2	?
O=C(NCC1CCCO1)c1cccs1 (configuration not stated)	0	2	-7	17278*	-1	?
Cc1nn(-c2ccccc2[N+](=O)[O-])c(=O)c2ccccc12	-3	19	1	4554	-1	-1
Cc1noc(NS(=O)(=O)c2ccc(NC(=O)c3cnc4n(c3=O)CCS4)cc2)c1C	-2	0	4	21016*	-1	3
Cc1ccc(NC(=O)c2ccccc2Cl)c(Cl)c1	nt	-6	nt	nt	4	nt
O=C(OCn1ncc(Cl)c(Cl)c1=O)c1ccccc1Cl	-1	-44	-4	16218*	0	0
O=C(NNC(=O)c1ccccc1F)c1ccc(NS(=O)(=O)c2ccc(F)cc2)cc1	2	nt	-4	6515	nt	-4
Cc1ccc(CSc2nc3ccncc3[nH]2)cc1	-1	24	0	5911	3	0
CNC[C@H](CC1CCCCC1)NC[C@H](Cc1ccccc1)NCCC12CC3CC(CC(C3)C1)C2	-4	69*	-53	2895	4	0
COc1ccc(S(=O)(=O)Nc2ccccc2OC)cc1C	-4	7	-7	6268	2	-1
Cc1cc(C)n(-c2nc(NCCC(C)C)c3c4c(sc3n2)COC(C)(C)C4)n1	-11	-14	13	19196*	6	13
Cc1ccc2nc(SCC(=O)Nc3cccc(F)c3)nc(=O)n2c1	-3	0	-5	?	nt	-2
O=S(=O)(N1CCCCC1)N1CCN(CC(O)COc2ccc3cc(Br)ccc3c2)CC1 (configuration not stated)	0	-3	-6	10259	1	1
COc1ccc(-c2noc(C3CCCN(S(=O)(=O)c4ccc(C)c(Cl)c4)C3)n2)cc1OC (configuration not stated)	0	-23	-14	10387	2	-1
CC1CN(C2CCN(S(=O)(=O)c3ccc(F)cc3)CC2)CC(C)O1 (configuration not stated)	0	5	-10	18932*	4	-6
Cc1ccc(NC(=O)COC(=O)CCc2c(C)nc3ncnn3c2C)cc1	-3	nt	-6	3908	nt	1
COc1ccc(NC(=O)c2cc3sccc3n2Cc2ccc(F)cc2)cc1OC	-5	3	3	4348	-1	-2
COC(=O)C1CCN(S(=O)(=O)Cc2ccccc2)CC1	4	-1	4	7768	1	5
O=C1CC(=C2c3ccccc3-c3ccccc32)C(=O)N1CCN1CCN(c2ccccc2)CC1	-3	4	0	19425*	-8	2
O=C(NCCN1CCOCC1)c1cccs1	-1	-9	0	2901	-1	0
Cc1nc(-n2ncc(C#N)c2N)c2c3c(sc2n1)CCC3	1	-5	1	22751*	0	0
O=C(Nc1ccc(F)cc1)c1ccc(-n2ccnc2)nc1	-4	9	0	22409*	1	1
SMILES	Anthrax LF inh2	BJeLR lethal	BoNT-F LC inh	Bead autofluor	3CLpro inhibitor	BoNT A protease
CN(C)c1ccc(CNn2cnnc2)cc1	-1	-6	0	5139	-5	0
N#Cc1cccc(NC(=O)Cn2cnc(S(=O)(=O)N3CCOCC3)c2)c1	-2	2	4	5418	-1	1
CCOC(=O)c1c(-c2ccc(C)o2)csc1NC(=O)CN(C)CC(=O)Nc1ccc(C)cc1	-4	-2	1	20236*	6	1
COc1cccc(N2C(=O)C(CC(=O)Nc3ccc(F)cc3)N(C3CCCCC3)C2=O)c1 (configuration not stated)	-1	-1	0	2773	5	0
CCc1cc[n+](/C(C(=S)Nc2cccc(C)c2)=C(/[O-])c2ccc(C)c([N+](=O)[O-])c2)cc1	9	8	-22	3019	-3	32*
C=CCn1c(O)c(N=NC(=S)Nc2ccccc2F)c2ccccc21	-1	6	-7	4227	-2	8
CCn1ncc(CNC(=O)c2cccc([N+](=O)[O-])c2)c1C	nt	3	nt	nt	2	nt
COC(C/C=C/[C@H](O)[C@@H](C)OCc1ccccc1)OC	-2	-9	-5	3642	nt	0
O=C(CCc1nc(-c2ccc(Cl)cc2)no1)NC1CCCCC1	1	-1	9	4969	-2	3
Clc1ccc(N2COC3c4cccc5cccc(c45)C32)cc1 (configuration not stated)	-1	12	-2	22405*	4	0
COc1ccc(OC)c2sc(N(CCCN(C)C)C(=O)c3ccc(S(=O)(=O)N4CCc5ccccc5C4)cc3)nc12	nt	89*	nt	nt	nt	nt
Cc1ccccc1N(CC(=O)NC1CCCC1)C(=O)CS(=O)CC(=O)Nc1ccc2c(c1)OCO2 (configuration not stated)	1	3	2	20092*	-1	2
Cc1ncnc(N)c1CCCNc1ccccc1	-7	nt	-3	3490	nt	-1
N#Cc1ccccc1Cn1c(-c2cscn2)nc2ccccc21	-1	3	-3	22811*	-4	?
Cc1cc(NC(=O)CSc2nnc(-c3ccccc3Cl)o2)no1	-8	-12	-15	3789	5	1
COc1cc(OCc2ccccc2)c(C(=O)/C=C/c2ccc3c(c2)OCO3)c(OC)c1OC	nt	4	nt	nt	nt	nt
CCCCC(=O)Nc1ccc(C(=O)NCC(=O)OC)cc1	0	-12	2	22542*	-5	-1
CCCNC(=O)C1CCN(S(=O)(=O)c2ccc(Br)cc2)CC1	2	-4	-5	10661	2	0
CCN(CC(=O)NCCC1=CCCCC1)S(=O)(=O)c1ccccc1	-7	8	-7	3269	2	-2
CCC(CC)C(=O)Nc1ccc(Sc2ccc([N+](=O)[O-])cc2)cc1	-3	-2	-1	19877*	-3	3
O=[n+]1c2c(n([O-])c3ccccc31)CCCC2	0	-2	2	16483*	7	0
COc1ccc(C(=O)CCC(=O)O)c(C)c1	-4	4	1	22646*	-1	1
CCOC(=O)c1c(CN2CCC(C)CC2)oc2ccc(OC)cc12	-2	-1	-1	20393*	2	0
Cn1c(=O)c(=O)n(C)c2cc(S(=O)(=O)N3CCCCCC3)ccc21	-4	0	-2	19386*	2	?
O=C(c1ccc(F)cc1)N1CCC(N2CCCCCC2)CC1	-3	-9	-4	16826*	0	0
COc1ccc(CC(=O)NC2CCN(CC(=O)Nc3ccc4c(c3)OCCO4)CC2)cc1OC	-4	-3	-4	23401*	-4	-1
